A short description of assay [1]: ATG_FoxO_CIS: Attagene CIS-FACTORIAL HepG2 Assay for human Forkhead box O (FoxO) (AID 2282943). Conditions: HepG2 Attagene cis-reporter, FoxO element, mRNA; actives raise or lower the signal. Summed up:
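HepG2 cells transiently transfected with cis-element-driven reporter units report endogenous FoxO activity. After 24 h chemical exposure, reporter mRNA quantified by RT-PCR, fluorescent labeling, HpaI digestion and capillary electrophoresis; bidirectional fit versus DMSO.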

Assay [2] is described as follows: ATG_GRE_CIS: Attagene CIS-FACTORIAL HepG2 Assay for human Glucocorticoid Response Elements (GRE) (AID 2282947). Conditions: HepG2 GRE cis-reporter, Attagene multiplex mRNA; actives raise or lower the signal. Summed up:
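Read-out: fluorescent reporter-transcript fragments separated by capillary electrophoresis after RT-PCR. Transiently transfected HepG2 cells carrying cis-element-driven reporter units were dosed for 24 h; gain or loss of signal fitted against DMSO control.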

The target of assay [3] is Signal transducer and activator of transcription 3 (Homo sapiens) (UniProt P40763). The assay can be described thus: ATG_STAT3_CIS: Attagene CIS-FACTORIAL HepG2 Assay for human Signal Transducer and Activator of Transcription 3 (STAT3) (AID 2282963). Conditions: HepG2, Attagene cis-factorial STAT3 reporter transcription; actives raise or lower the signal. Summed up:
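Readout: fluorescent reporter mRNA fragments resolved by capillary electrophoresis. Setup: HepG2 transfected with MRTUs reporting endogenous transcription-factor activity, dosed 24 h. Gain or loss of signal fitted bidirectionally against DMSO control.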

Assay [4] is described as follows: ATG_M_06_TRANS: Attagene TRANS-FACTORIAL HepG2 Assay for M06 Transcription Factor (Internal Marker) (AID 2282983; active = hit-call score of the fitted dose curve at least 0.9, where 1 is the maximum;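 also: reporter transcript level by RT-PCR then capillary electrophoresis fluorescence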). Conditions: HepG2 Attagene TRANS M06 internal marker reporter. Summed up:
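In this multiplexed HepG2 system, compounds are incubated 24 h with cells carrying GAL4-UAS reporter units. Reporter RNA is amplified and resolved by capillary electrophoresis, and induction is scored against DMSO.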

A short description of assay [5]: ATG_Oct_MLP_CIS: Attagene CIS-FACTORIAL HepG2 Assay for human Octamer-Binding Transcription Factor (Oct) (AID 2282993). Conditions: HepG2 Attagene cis-factorial Oct reporter, mRNA; actives raise or lower the signal. A digest of the protocol:
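Cells of the HepG2 line express promoter-controlled reporter sequences whose mRNA levels, after 24 h treatment, are measured by RT-PCR and capillary electrophoresis. Increases and decreases are scored relative to DMSO.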

For assay [6], the target named is human Peroxisome Proliferator-activated Receptor alpha (PPARa), PPARA (gene 5465) (UniProt Q07869). The assay can be described thus: ATG_PPARa_TRANS: Attagene TRANS-FACTORIAL HepG2 Assay for human Peroxisome Proliferator-activated Receptor alpha (PPARa) (AID 2283001; active = hit-call score of the fitted dose curve at least 0.9, where 1 is the maximum;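 as to AC50: potency for gain of reporter signal over DMSO so agonist or activator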). A digest of the protocol:
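Transient HepG2 transfection, GAL4-UAS reporters, NR-Gal4 chimeras; 24 h compound exposure. Readout: reporter transcripts by RT-PCR, 6-FAM primer extension, HpaI digest, capillary electrophoresis. Positive direction vs DMSO baseline.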

The target of assay [7] is Nuclear receptor subfamily 1 group I member 2 (Homo sapiens) (UniProt O75469). The assay can be described thus: ATG_PXR_TRANS: Attagene TRANS-FACTORIAL HepG2 Assay for human Pregnane X Receptor (PXR) (AID 2283008; active = hit-call score of the fitted dose curve at least 0.9, where 1 is the maximum). Summed up: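 Trans-factorial format: exogenous NR-Gal4 fusion activity, not endogenous factor, in transfected human HepG2 liver cells. After 24 h dosing, RNA isolated, reverse-transcribed, amplified and resolved by capillary electrophoresis; induction scored versus DMSO.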
Sequence of Nuclear receptor subfamily 1 group I member 2 (Homo sapiens) (O75469 whole entry, looked up, the tested form may be a part): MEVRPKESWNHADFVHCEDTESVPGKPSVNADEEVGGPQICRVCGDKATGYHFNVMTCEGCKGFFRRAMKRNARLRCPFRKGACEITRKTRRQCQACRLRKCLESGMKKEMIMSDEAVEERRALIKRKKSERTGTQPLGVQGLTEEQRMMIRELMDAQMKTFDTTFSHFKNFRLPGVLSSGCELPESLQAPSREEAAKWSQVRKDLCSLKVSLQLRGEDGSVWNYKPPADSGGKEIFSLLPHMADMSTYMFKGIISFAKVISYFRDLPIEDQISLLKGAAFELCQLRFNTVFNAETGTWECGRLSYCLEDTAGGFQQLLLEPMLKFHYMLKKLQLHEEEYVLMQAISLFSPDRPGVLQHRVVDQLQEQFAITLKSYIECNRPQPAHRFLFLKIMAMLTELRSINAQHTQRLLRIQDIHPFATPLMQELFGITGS

Assay [8] is described as follows: ATG_GLI_CIS: Attagene CIS-FACTORIAL HepG2 Assay for human Zinc Finger Protein GLI1 (AID 2282945). Conditions: HepG2, Attagene cis-factorial reporter mRNA, GLI element; actives raise or lower the signal. Summed up: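 Transiently transfected HepG2 cells report endogenous transcription factor activity via cis-element-driven reporter units. After 24 h compound exposure, reporter mRNA was measured by RT-PCR with capillary electrophoresis; bidirectional fitting against DMSO baseline.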

Assay [9] in a line: ATG_SREBP_CIS: Attagene CIS-FACTORIAL HepG2 Assay for human Sterol Regulatory Element Binding (SREBP) (AID 2282962). Conditions: HepG2 Attagene cis-factorial SREBP reporter, mRNA; actives raise or lower the signal. A digest of the protocol:
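Readout: fluorescent reporter-transcript peaks resolved by capillary electrophoresis after RT-PCR. Cells were human HepG2 carrying transfected cis-promoter reporter constructs, dosed for 24 h. Gain or loss of signal was fitted against DMSO controls.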

Assay [10] can be described thus: ACEA_ER_AUC_viability: ACEA Biosciences xCELLigence Real-Time Cell Analysis on Estrogen Receptor Agonism for Viability (AID 2283782; active = hit-call score of the fitted dose curve at least 0.9, where 1 is the maximum;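 also: hit means loss of impedance signal meaning reduced cell growth or viability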). Summed up:
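Read-out: real-time electrical impedance (RT-CES) area under curve, loss of signal taken as reduced viability, normalized to DMSO baseline. T-47D cells, charcoal-stripped serum medium, compounds up to 100 uM final, continuous exposure, 80 h.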

Read-out in assay [11]: Interleukin-8 (IL8), CXCL8 (gene 3576)
Put plainly: BSK_3C_IL8: BioMAP Diversity Plus: 3C Assay for Interleukin-8 (IL8) Biomarker Activity (AID 2283020). Conditions: primary human endothelial cells (HUVEC); actives raise or lower the signal. Summed up: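 Using DMSO-treated wells as the baseline, bidirectional curve fitting was applied to ELISA-measured IL-8 from human umbilical vein endothelial cultures sampled 24 h after compound addition.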

Read-out in assay [12]: Thrombomodulin, THBD (gene 7056)
The assay can be described thus: BSK_3C_Thrombomodulin: BioMAP Diversity Plus: 3C Assay for Thrombomodulin Biomarker Activity (AID 2283029). Conditions: primary human endothelial cells (HUVEC); actives raise or lower the signal. A digest of the protocol:
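In a multiplexed primary-cell system, human umbilical vein endothelium received chemical and was assayed 24 h later for thrombomodulin by ELISA. Parallel cultures were SRB-stained (0.1% SRB after 10% TCA fixation, read at 560 nm) to flag cytotoxicity.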

Read-out in assay [13]: Urokinase-type plasminogen activator receptor (uPAR), PLAUR (gene 5329)
The assay can be described thus: BSK_4H_uPAR: BioMAP Diversity Plus: 4H Assay for Urokinase-type plasminogen activator receptor (uPAR) Biomarker Activity (AID 2283030). Conditions: primary human endothelial cells (HUVEC); actives raise or lower the signal. Summed up:
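Primary human umbilical vein endothelial cells were exposed to chemical for 24 h before cell-surface uPAR was quantified by ELISA. Activity was fitted bidirectionally against the DMSO negative control baseline.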

Read-out in assay [14]: Vascular endothelial growth factor receptor 2 (Homo sapiens) (UniProt P35968)
Put plainly: BSK_4H_VEGFRII: BioMAP Diversity Plus: 4H Assay for Vascular endothelial growth factor receptor 2 (VEGFR2) Biomarker Activity (AID 2283031).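 As to AC50: cell-surface VEGFR2 protein level quantified by ELISA.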 Conditions: primary human endothelial cells (HUVEC); actives raise or lower the signal. Summed up: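 Primary human umbilical vein endothelial cells in the BioMAP 4H system were dosed with test chemical, and 24 h later VEGFRII was measured by ELISA. Activity was fitted bidirectionally against DMSO as negative control and baseline.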

Read-out in assay [15]: Monokine induced gamma interferon (MIG), CXCL9 (gene 4283)
Put plainly: BSK_CASM3C_MIG: BioMAP Diversity Plus: CASM3C Assay for Monokine induced gamma interferon (MIG) Biomarker Activity (AID 2283048).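 Also: MIG protein level measured by ELISA.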 Conditions: primary human coronary artery smooth muscle cells; actives raise or lower the signal.

Read-out in assay [16]: serum amyloid A (SAA), SAA1 (gene 6288)
The assay can be described thus: BSK_CASM3C_SAA: BioMAP Diversity Plus: CASM3C Assay for serum amyloid A (SAA) Biomarker Activity (AID 2283049).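 Also: SAA protein level quantified by ELISA.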 Conditions: primary human coronary artery smooth muscle cells; actives raise or lower the signal.

Read-out in assay [17]: Thrombomodulin, THBD (gene 7056)
Put plainly: BSK_CASM3C_Thrombomodulin: BioMAP Diversity Plus: CASM3C Assay for Thrombomodulin Biomarker Activity (AID 2283051).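 Also: thrombomodulin protein level measured by ELISA 24 h after dosing.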 Conditions: primary human coronary artery smooth muscle cells; actives raise or lower the signal.

Read-out in assay [18]: Vascular cell adhesion molecule 1 (VCAM1), VCAM1 (gene 7412)
The assay can be described thus: BSK_CASM3C_VCAM1: BioMAP Diversity Plus: CASM3C Assay for Vascular cell adhesion molecule 1 (VCAM1) Biomarker Activity (AID 2283055).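 Also: VCAM-1 protein level quantified by ELISA on the cells.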 Conditions: primary human coronary artery smooth muscle cells; actives raise or lower the signal.

Read-out in assay [19]: CD40, CD40 (gene 958)
Put plainly: BSK_SAg_CD40: BioMAP Diversity Plus: SAg Assay for CD40 Biomarker Activity (AID 2283088). Conditions: primary human HUVEC with PBMC; actives raise or lower the signal. A digest of the protocol: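 Human umbilical vein endothelial cells co-cultured with PBMC; CD40 levels measured by ELISA with fluorescence read-out 24 h after chemical dosing. Gain or loss of signal fitted bidirectionally against DMSO baseline.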

Read-out in assay [20]: Collagen I, COL1A1 (gene 1277)
Put plainly: BSK_hDFCGF_CollagenI: BioMAP Diversity Plus: hDFCGF Assay for Collagen I Biomarker Activity (AID 2284250). Conditions: primary human foreskin fibroblasts. Summed up: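 Readout: Collagen I by ELISA after 24 h compound treatment of primary human foreskin fibroblasts. Endpoint analysed for increases relative to DMSO; total protein by SRB in parallel wells flagged cytotoxicity.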

“And” between values parts separate entries of the source, which are not always exact repeats. Equal entries are not always repeated. Results filed as inconclusive are left out. Some compounds were tested as several samples or in several runs, with calls that do not always agree. The source made the active and inactive calls. The calls were made as follows, unless noted: active = hit-call score of the fitted dose curve at least 0.9, where 1 is the maximum; inactive = score below 0.9.

One may read the AC50 as the concentration at which the activity in the assay is half-maximal.

Sequence of Signal transducer and activator of transcription 3 (Homo sapiens) (P40763 whole entry, looked up, the tested form may be a part): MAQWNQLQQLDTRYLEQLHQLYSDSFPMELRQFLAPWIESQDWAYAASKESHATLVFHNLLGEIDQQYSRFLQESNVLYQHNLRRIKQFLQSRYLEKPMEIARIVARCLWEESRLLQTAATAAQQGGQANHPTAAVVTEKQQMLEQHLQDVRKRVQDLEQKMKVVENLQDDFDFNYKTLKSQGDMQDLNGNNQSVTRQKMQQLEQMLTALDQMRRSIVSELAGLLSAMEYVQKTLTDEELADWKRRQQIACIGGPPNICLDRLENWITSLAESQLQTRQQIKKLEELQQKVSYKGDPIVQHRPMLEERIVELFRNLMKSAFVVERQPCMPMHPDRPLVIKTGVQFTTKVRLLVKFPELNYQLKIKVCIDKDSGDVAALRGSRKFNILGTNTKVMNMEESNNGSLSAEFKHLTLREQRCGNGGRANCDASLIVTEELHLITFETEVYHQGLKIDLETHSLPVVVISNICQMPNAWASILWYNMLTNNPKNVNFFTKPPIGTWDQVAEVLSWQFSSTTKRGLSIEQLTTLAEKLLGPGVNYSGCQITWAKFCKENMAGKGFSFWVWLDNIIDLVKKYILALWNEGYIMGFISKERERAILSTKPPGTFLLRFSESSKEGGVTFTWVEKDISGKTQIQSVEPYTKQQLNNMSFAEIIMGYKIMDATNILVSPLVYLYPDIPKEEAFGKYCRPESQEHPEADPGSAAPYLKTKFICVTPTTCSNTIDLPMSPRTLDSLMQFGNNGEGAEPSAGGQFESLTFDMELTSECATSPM
Sequence of human Peroxisome Proliferator-activated Receptor alpha (PPARa), PPARA (gene 5465) (Q07869 whole entry, looked up, the tested form may be a part): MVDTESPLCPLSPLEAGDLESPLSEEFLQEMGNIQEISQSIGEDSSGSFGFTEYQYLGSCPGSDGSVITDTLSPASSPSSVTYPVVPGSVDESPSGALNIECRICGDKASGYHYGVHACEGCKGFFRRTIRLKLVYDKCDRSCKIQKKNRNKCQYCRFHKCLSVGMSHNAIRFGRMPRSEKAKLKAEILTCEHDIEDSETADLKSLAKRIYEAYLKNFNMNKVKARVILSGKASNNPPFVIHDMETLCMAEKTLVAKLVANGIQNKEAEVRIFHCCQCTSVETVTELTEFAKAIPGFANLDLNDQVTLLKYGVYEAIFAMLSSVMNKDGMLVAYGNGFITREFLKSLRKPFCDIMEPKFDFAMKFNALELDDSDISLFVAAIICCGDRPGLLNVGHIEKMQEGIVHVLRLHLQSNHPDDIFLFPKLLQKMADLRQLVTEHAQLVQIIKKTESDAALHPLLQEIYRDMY

In the case of `O=C(C1CCCCC1)N1CC(=O)N2CCc3ccccc3C2C1` (stereo not given), the outcome in [1], in assay [2], in assay [3], in assay [4], in [5] and in [6] was inactive. In assay [7], the AC50 is 8.4 µM (active).

Take `COc1c2occc2cc2ccc(=O)oc12`: the call in [8], in [2], in assay [9], in assay [3], in [4] and in assay [5] was inactive. In addition, the compound was classed as inactive in assay [6] and in [10]. Also, in assay [7], the AC50 was 14.5 µM (active).

As for `CC(=O)OC(C)(C)Cc1ccccc1`, the result in [8], in assay [4], in assay [5], in assay [6], in assay [7] and in assay [10] was inactive.

For `O=[N+]([O-])c1cc(S(=O)(=O)Nc2ccccc2)ccc1Nc1ccccc1`, the AC50 in assay [11] is 30.7 µM (active); in [12], 20 µM (active); in assay [13], 33.5 µM (active); in assay [14], 32.6 µM (active); in [17], 5.66 µM (active) and 8.09 µM (active); in [18], 20 µM (active). Besides, the AC50 in [19] is 26 µM (active) and 25 µM (active); in assay [20], 3.86 µM (active). Moreover, the outcome in assay [11], in assay [12], in [13], in [14], in assay [15] and in assay [16] was inactive. Moreover, the result in assay [18] and in assay [20] was inactive.

On to `CC(C)(C)C(=O)C(=O)O`, for which the compound was called inactive in [10].

`CCCCC(CC)COC(=O)C=Cc1ccc(OC)cc1` (stereo not given): the AC50 in assay [11] is 30.8 µM (active) and 28.7 µM (active); in assay [12], 9.77 µM (active) and 8.63 µM (active); in [14], 31.7 µM (active); in assay [15], 32.4 µM (active); in [16], 32.3 µM (active); in [18] it was 14.9 µM (active). The AC50 in assay [19] is 32.1 µM (active) and 31.9 µM (active); in assay [20], 9.37 µM (active). The result in assay [13], in assay [14], in assay [15], in assay [16], in assay [17] and in assay [18] was inactive. Also, the result in assay [20] was inactive.

In the case of `OCCc1ccccn1`, the compound was classed as inactive in assay [1], in assay [8], in assay [2] and in assay [5].

For the compound `Oc1ccc(Cl)cc1C1CCCC1`, the results for the AC50 in assay [1], in assay [6] and in assay [7] were 61.3 µM (active), 39.1 µM (active) and 9.24 µM (active), respectively. The result in [3] and in assay [4] was inactive.

`COc1ccc(C(=O)c2ccccc2O)c(O)c1`: the AC50 was 7.28 µM (active) in assay [11]; 10.2 µM (active) in assay [13]; 20 µM (active) and 16.1 µM (active) in [15]; 13.4 µM (active) and 3.97 µM (active) in assay [18]; 29.9 µM (active) in assay [19]. The result in assay [11], in assay [12], in assay [13], in assay [14], in [16] and in assay [17] was inactive. The outcome in assay [19] and in assay [20] was inactive.

On to `Brc1ccc(Oc2ccc(Br)cc2)cc1`, for which the compound was called inactive in assay [2], in assay [9] and in [3]. In addition, the results for the AC50 in assay [7] and in [10] were 7.35 µM (active) and 65.4 µM (active), respectively.

On to `CCC(C)(CCC(C)C)C(=O)O` (stereo not given), for which the compound was classed as inactive in [1], in assay [8], in assay [9], in assay [3], in assay [4] and in assay [5]. In addition, the outcome in assay [6], in assay [7] and in assay [10] was inactive.

For the compound `CCO[Si](CCCN)(OCC)OCC`, the result in assay [1], in [8], in [2], in [9], in assay [4] and in assay [5] was inactive. Also, the compound was called inactive in assay [6] and in assay [10].

Turning to `CCOC(=O)c1ccccc1`, the call in [1], in assay [9], in [3], in assay [5], in assay [6] and in assay [7] was inactive. Also, the AC50 was 61.9 µM (active) in assay [2] and 50 µM (active) in assay [10].

As for `C1CN(CCOCCN2CCOCC2)CCO1`, the AC50 in [11] was 9.48 µM (active); in [15] it was 1.82 µM (active). Further, the result in assay [11], in [12], in assay [13], in [14], in assay [15] and in [16] was inactive. Besides, the result in [17], in assay [18], in assay [19] and in assay [20] was inactive.

On to `COc1ccc2ccccc2c1`, for which the compound was called inactive in [1], in assay [8], in [2], in assay [9], in assay [3] and in [4]. In assay [6], the call was inactive.

The values are drawn from PubChem BioAssay (EPA / NIEHS).
